Source: PubChem BioAssay AID1159580 (chemical genetic matrix, 2015)
The campaign covered roughly 5,500 compounds. About 2,000 (36%) were called active. Roughly 18% stayed inconclusive and do not appear here. Cut-off read from the data, not from the text of the source: active = normalized growth mostly below about 0.91 (no sharp cut-off); inconclusive = no clear call, values can overlap the other calls; inactive = mostly above about 0.92. This is one part of the list.

Test: chemical genetic growth profiling, strain panel (AID 1159580);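 note: tested at 20 µM; growth read once vehicle control cultures reached saturation at 30 °C; 1 = growth at the plate median or of vehicle wells; lower values mean less growth of the strain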
Conditions: S. cerevisiae deletion strains, growth OD
[1] = locus YAL013W, strain DEP1, hits give low values
[2] = locus YBR229C, strain ROT2, hits give low values
[3] = locus YDL101C, strain DUN1, hits give low values
[4] = locus YDL134C, strain PPH21, hits give low values
[5] = locus YDR150W, strain NUM1, hits give low values
[6] = locus YEL061C, strain CIN8, hits give low values
[7] = locus YGR078C, strain PAC10, hits give low values
[8] = locus YGR229C, strain SMI1, hits give low values
[9] = locus YHR030C, strain SLT2, hits give low values
[10] = locus YHR087W, strain rtc3, hits give low values
[11] = locus YJL187C, strain SWE1, hits give low values
[12] = locus YJR043C, strain POL32, hits give low values
[13] = locus YJR075W, strain HOC1, hits give low values
[14] = locus YLR039C, strain RIC1, hits give low values
[15] = locus YLR058C, strain SHM2 (second series), hits give low values
[16] = locus YLR085C, strain ARP6, hits give low values
[17] = locus YLR262C, strain YPT6, hits give low values
[18] = locus YML094W, strain GIM5, hits give low values
[19] = locus YMR219W, strain ESC1, hits give low values
[20] = locus YMR263W, strain SAP30, hits give low values
[21] = locus YNL128W, strain TEP1, hits give low values
[22] = locus YNL153C, strain GIM3, hits give low values
[23] = locus YNL298W, strain CLA4 (second series), hits give low values
[24] = locus YNL322C, strain KRE1, hits give low values
[25] = locus YNR030W, strain Alg12, hits give low values
[26] = locus YPL055C, strain LGE1, hits give low values
[27] = locus YPL241C, strain CIN2, hits give low values
[28] = locus YPR135W, strain CTF4, hits give low values

Measured: normalized growth

COc1ccc(OCC(N)=O)cc1
inactive: [1] 1.01 | [2] 1.02 | locus YCL061C, strain MRC1, hits give low values 1.01 | [3] 1.01 | [4] 1.01 | [5] 0.898 | [6] 1.03 | [7] 1.01 | [8] 1.01 | [9] 1.07 | [10] 1.01 | [11] 1.01 | [12] 1.02 | [13] 1.04 | [14] 1.02 | [15] 1.02 | [16] 1.05 | [17] 1.04 | [18] 1.02 | [19] 1.01 | [20] 0.996 | locus YMR307W, strain GAS1, hits give low values 1.07 | [21] 1.01 | [22] 1.01 | [23] 1.03 | [24] 1.03 | [25] 1.02 | locus YOL006C, strain TOP1, hits give low values 1.01 | [26] 1.01 | [27] 1.02 | [28] 1.04

COc1ccc(C(=O)C2CCNCC2)cc1
inactive: [1] 0.991 | [2] 0.974 | [3] 0.972 | [5] 1.03 | [6] 1.01 | [7] 0.99 | [8] 1.01 | [9] 1.06 | [10] 0.974 | [11] 1 | [12] 1.01 | [13] 1.01 | locus YKL190W, strain CNB1, hits give low values 1 | [14] 1 | [15] 0.988 | [16] 1.09 | [17] 0.998 | [18] 0.969 | [19] 0.998 | [20] 1.02 | [21] 0.983 | [22] 1.02 | [23] 0.998 | [24] 1 | [25] 1.01 | [26] 1.01 | [27] 1.07 | [28] 0.995

COc1ccc2c(c1)CCCN2C(=O)NC(=O)c1c(F)cccc1Cl
inactive: [1] 1 | [2] 1.01 | [3] 1.04 | [4] 0.984 | [5] 1.07 | [6] 0.998 | [7] 1.02 | [9] 1.06 | [10] 0.95 | [12] 1.04 | [13] 0.997 | [14] 0.967 | [15] 0.975 | [16] 1 | [17] 0.925 | [18] 0.973 | [19] 0.997 | [20] 1.04 | [21] 1.01 | [22] 1.03 | [23] 1.03 | [24] 0.998 | [25] 1 | [26] 0.98 | [27] 1.02 | [28] 1.05
